Laboratory results: the supplement of paper PMC10338343
± gives the standard deviation.

System: EfPiwi piRISC loaded with piRNA #1 (26 nt)
Experiment: pre-steady-state target cleavage rate (min^-1); auxiliary factor: 500 nM Ephydatia muelleri Gtsf1; guide: piRNA #1 5'p-UGAGGUAGUAGGUUGUAUAGUAUCCA; MIWI and MILI are mouse PIWI proteins and EfPiwi is from a freshwater sponge; tags in brackets are library labels; higher = faster piRNA-guided slicing of the target
Experimental: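 Cleave-'n-Seq: a library of target RNAs (target site in constant flanks) at […] was incubated with 1 nM active freshwater sponge Ephydatia fluviatilis Piwi piRISC (synthetic 5'-monophosphorylated piRNA guide) with or without 500 nM EmGtsf1 at 33 °C for 1 min to 16 h. Uncleaved targets were sequenced and the pooled three trials fitted to a burst-and-steady-state model to give the pre-steady-state cleavage rate (min^-1). Sequence is the target site only. Fits with R² ≤ 0 are excluded.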

Sequence | pre-steady-state target cleavage rate
GGAGACCAUACUAUACAACGUAGUACCUCA | 0.00264 ± 0.0023
GGAGUGGAUACUAUAGAACCUACUACCUGA | 0.00222 ± 0.0011
GGAGACCUAACCUAUACAACCUACUACCUCA | 0.0868 ± 0.028
GGAGACCAUUCUAUACAACCUACUAGCUCA | 0.00323 ± 0.0026
GGAGACCUUACUAUACAACCUACUACCUAA | 0.00756 ± 0.0045
GGAGACCAUACUAUACAACCUGACUACCUCA | 0.00545 ± 0.0032
GGAGACGAUACUAUACAACCAACAACCUCA | 0.00278 ± 0.0019
GGAGACGAUACUAUACAAGCAACUACCUCA | 0.0046 ± 0.003
GGAGACCAUACUAUUCAACGUACUACCUCA | 0.00247 ± 0.0019
GGAGACGAUACUAUACAUCCUUCUACCUCA | 0.00356 ± 0.0021
GGAGUGGAUACUGAUACAACCUACUACCUCA | 0.0129 ± 0.0062
GGAGAGGAUACAAAACAACCUACUACCUCA | 0.00656 ± 0.0047
GGAGACCAUGACUAUACAACCUACUACCUCA | 0.0764 ± 0.029
GGAGACGAUACUAUACAAGGUACUACCUCA | 0.00393 ± 0.0023
GGAGACGAUACUAAACAACCUACUUCCUCA | 0.00245 ± 0.0022
GGAGACCAUACUAUACUACCUACUACCUGA | 0.00271 ± 0.0014
GGAGACCUAUCUAUACAACCUGCUACCUCA | 0.00697 ± 0.0045
GGAGACCUAACUGAUACAACCUACUACCUCA | 0.00745 ± 0.0044
GGAGACCAUACUAUACAAACUACUACCUCA | 0.00853 ± 0.0037
GGAGAGGAAACUAUACAACCUACUAGCUCA | 0.00276 ± 0.0019

Sequence | pre-steady-state target cleavage rate
GGAGACGAUACUAUACAACCUAUUACCUCA | 0.0146 ± 0.0053
GGAGACCAUUCUAUACAACCUACUACCACA | 0.00335 ± 0.0031
GGAGACCACUACUAUACAACCUACUACCUCA | 0.0313 ± 0.014
GGAGACCUAUCUAUACCAACCUACUACCUCA | 0.00573 ± 0.0036
GGAGACCUAUGUAUACAACCUGACUACCUCA | < 0.0001
GGAGACGUUACUAUAGAACCUACUACCUCA | 0.0026 ± 0.0023
GGAGACCAAACUAUACAACCUAGUACCUCA | 0.00518 ± 0.0029
GGAGACGAUACUAUACAACCUACUCCUCA | 0.0048 ± 0.0022
GGAGACCAUACUAUUCAACCUACUACGUCA | 0.00376 ± 0.0034
GGAGACGAUACUUACAACCUACUACCUCA | 0.00671 ± 0.0036
GGAGUGGAUACUAUACAACGUAGUACCUCA | 0.00292 ± 0.0011
GGAGACCAUACUAUACAACCUAUUACCUCA | 0.0186 ± 0.0067
GGAGACCAUACUAUACAACCAACUACCUCA | 0.00627 ± 0.0022
GGAGAGCAUACUAUACAACCUACAACCUCA | 0.0026 ± 0.0017
GGAGAGGAUACUAUGCAACCUACUACCUCA | 0.242 ± 0.091
GGAGACGAUACUAUACUACCUACUACGUCA | 0.00262 ± 0.0017
GGAGUGGAUACUAUACAACCAUGUACCUCA | 0.00412 ± 0.0026
GGAGAGGAUACUAUACAAGCUACUAGCUCA | 0.00266 ± 0.0018
GGAGACCAUACUAUACAACCUACUACAUCA | 0.00692 ± 0.004
GGAGACGAUACUUUACAACGUACUACCUCA | 0.00234 ± 0.0017
